Assay outcomes deposited in PubChem by National Center for Advancing Translational Sciences (NCATS).
Sampled rows, rich in hits. Any-hit rate of the full collection: about 7.3%.
Rab9 prom act: qHTS Assay for Rab9 Promoter Activators; Huh7 Rab9 promoter-luciferase reporter, luminescence, 24 h; Potency, µM (top dose mostly 9.22 µM), without a hit: top-dose activation, negative = inhibition, most hits filed as activators; 320,000 tested, 2.8% active; further: % of control where 0% means no effect; nearly all actives have a fitted effect of over 60% in size
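Cell-based reporter: Huh7 stable for Rab9 promoter-driven luciferase, plated in reduced-serum medium with 10% FBS at 1500 cells/well, compound-treated 24 h at 37 °C, luminescence read after 10 min reagent.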
NPC1 promoter act: qHTS Assay for NPC1 Promoter Activators; Potency, µM (top dose mostly 9.22 µM), for the others: at the highest dose activation, hits mostly activators; AID 485313, 2010; 320,000 tested, 2.4% active; Huh7 NPC1 promoter luciferase reporter, 24 h; further: % of control where 0% means no effect; nearly all actives have a fitted effect of over 60% in size
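NPC1 promoter–luciferase Huh7 cells; 24 h compound; luminescence.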
Luc counter: Counterscreen for Luciferase (Kinase-Glo TM) Inhibition; Potency, µM (top dose mostly 38.3 µM), for the others: top-dose activity change, negative = inhibition, hits mostly inhibitors; Kinase-Glo luciferase, ATP luminescence, 8 min; Luciferin 4-monooxygenase (Photuris pensylvanica), Q27757; 200,000 tested, 0.28% active; further: on the % scale 0 is the no-effect control and ±100 the full control effect; nearly all actives have a fitted effect of over 60% in size
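Compounds were added to a substrate mix at pH 7.2 (50 mM imidazole, 10 uM ATP, within the enzyme's linear range), followed by Kinase-Glo detection reagent; luminescence was measured after 8 minutes at ambient temperature.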
ELG1 genotoxic: qHTS screen for small molecules that induce genotoxicity in human embryonic kidney (HEK293T) cells expressing luciferase-tagged ELG1; HEK293T ELG1-luciferase reporter, luminescence, 16 h; 330,000 tested, 1.3% active; Potency, µM (top dose mostly 46 µM), for inactives: top-dose activity change, positive = activation, actives largely listed as activators; AID 504466, 2011; further: % of control where 0% means no effect; nearly all actives have a fitted effect of over 60% in size
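ELG1-luciferase HEK293T cells, 2,000/well; compound pinned in; 16 hr, 37 °C, 5% CO2; ONE-Glo, 30 min RT; luminescence on CCD imager.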
SMN2 splice enh: qHTS Assay for Enhancers of SMN2 Splice Variant Expression; HEK293 SMN2-luciferase splicing reporter, luminescence, 30-36 h; Potency, µM (series often up to 46.1 µM), for inactives: top-dose activity change, positive = activation, actives largely listed as activators; 210,000 tested, 2.8% active; further: % of control where 0% means no effect; nearly all actives have a fitted effect of over 55% in size
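qHTS luciferase splicing reporter: luminescence rises when SMN2 exon 7 is included in transfected HEK293 cells. Compound exposure lasted 30-36 h at 37C, with 4.5 mM final sodium butyrate as control, followed by a ONE-Glo read.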
FLuc counter: qHTS profiling assay for firefly luciferase inhibitor/activator using purifed enzyme and Km concentrations of substrates (counterscreen for miR-21 project) | Luciferin 4-monooxygenase (Photinus pyralis), P08659 | purified FLuc, Km substrates, luminescence inhibition | Potency, µM (series often up to 57.5 µM), for the others: at the highest dose activity change, negative = inhibition, usual class: inhibitors | 360,000 tested, 6.9% active | AID 588342, 2011;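 further: plate controls were vehicle for no effect and reference inhibitor for full effect; nearly all actives have a fitted effect of over 55% in size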
Target sequence (P08659 whole entry, looked up): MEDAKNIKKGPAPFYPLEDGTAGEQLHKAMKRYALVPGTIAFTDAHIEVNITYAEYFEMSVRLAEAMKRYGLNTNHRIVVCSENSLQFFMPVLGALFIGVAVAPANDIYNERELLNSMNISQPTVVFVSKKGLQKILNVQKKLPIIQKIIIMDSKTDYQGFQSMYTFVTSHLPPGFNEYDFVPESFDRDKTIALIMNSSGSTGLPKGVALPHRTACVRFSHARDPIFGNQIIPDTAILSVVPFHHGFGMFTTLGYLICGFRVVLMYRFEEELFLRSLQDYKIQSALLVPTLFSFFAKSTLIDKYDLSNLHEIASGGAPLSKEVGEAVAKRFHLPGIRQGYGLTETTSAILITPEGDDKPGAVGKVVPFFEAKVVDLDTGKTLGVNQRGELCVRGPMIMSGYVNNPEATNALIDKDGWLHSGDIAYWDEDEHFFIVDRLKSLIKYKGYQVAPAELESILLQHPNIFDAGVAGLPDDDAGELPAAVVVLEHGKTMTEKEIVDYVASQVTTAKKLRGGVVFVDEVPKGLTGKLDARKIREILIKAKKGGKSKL
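Purified P. pyralis luciferase, 10 nM final, with Km-level 10 uM D-luciferin and 10 uM ATP in 50 mM Tris acetate pH 7.5, 10 mM Mg acetate, 0.01% Tween-20, 0.05% BSA; 6-point qHTS titration about 60 µM downward; luminescence read.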
Active calls of the source: *; ? = inconclusive; · = no result shown; [ ] = remark or other dose. The call rests on the fitted dose curve; in most records, active means well fitted curve in the direction sought with a large enough effect; inconclusive means small, poorly fitted or top-dose-only effect, or another doubt; inactive means no such curve, though single readings can be large; an effect the other way counts as inactive or inconclusive. Potency means the concentration at half of the fitted maximal effect.

SMILES | Rab9 prom act | NPC1 promoter act | Luc counter | ELG1 genotoxic | SMN2 splice enh | FLuc counter
COc1cccc(N2CCN(C(=O)c3cccn3-c3nnc(N4CCCC4)s3)CC2)c1 | · | · | · | · | · | -8%
O=C(COC(=O)/C=C/c1nc2ccccc2s1)Nc1cccc2ccccc12 | -1% | 2% | 0% | 1% | 14% | -4%
COc1ccc2c(c1)c(=O)cc(-c1ccccc1)n2C | 12% | 22% | -1% | ? | ? | 24µM*
CCOc1ccc(-n2c(Cc3ccccc3)nnc2SCc2nc(-c3cccs3)no2)cc1 | · | · | · | · | -2% | -14%
COc1ccc(NC(=O)COC(=O)/C=C/c2ccc(OC)c(S(=O)(=O)N3CCOCC3)c2)cc1 | 10% | -1% | -3% | 3% | 9% | 1%
O=C(N1CCOCC1)C1(c2ccccc2)CCCCC1 | -10% | 0% | 0% | 1% | 32µM* | 2%
CC(C)C(=O)Nc1cccc(-c2csc(-c3ccccc3)n2)c1 | -1% | -2% | -2% | -1% | ? | 17µM*
c1ccc(OCCCc2nc(-c3ccccn3)no2)cc1 | 4%[1.84 µM] | ? | -2% | 18µM* | ? | ?
O=C(O)c1cc(N/N=C/c2c(O)ccc3ccccc23)ccc1Cl | 1.4µM* | 1.6µM* | · | 15µM* | · | 2.4µM*
CCOC(=O)c1ccc(-c2ccc(/C=N/NC(=O)CN(c3ccccc3Cl)S(C)(=O)=O)o2)cc1 | ? | ? | -1% | -6% | 11µM* | ?
COc1cc(OC)c(C(=O)O/N=C(\N)c2ccccn2)cc1OC | 14% | 10% | · | 4% | · | -4%
Cc1ccccc1OCCCn1c(CO)nc2ccccc21 | 5% | 1% | 0% | -6% | 4% | 15µM*
CC(NC(=O)c1ccc(N2CCCC2=O)cc1)c1ccccc1 (stereo not drawn) | 15% | 0% | -2% | 6% | -16% | -8%
S=C(c1ccc(-c2ccc(Cl)cc2Cl)o1)N1CCCC1 | ? | ? | · | 10% | · | 11µM*
Cc1oc2cc3oc(=O)c(CC(=O)O)c(C)c3cc2c1-c1ccccc1 | -2% | 0% | · | 4% | · | -19%
CCOC(=O)c1cn2nc(N3CCCC3)ccc2n1 | 0.32µM* | 0.5µM* | · | ? | · | 2.1µM*
CCCCNC(=O)O[C@H]1C[C@@H]2CCN3C(=O)CCC(C)(C)[C@H](C1)[C@H]23 | -2% | 0% | · | 0% | · | 1%
Cc1ccc(OCc2nc(-c3ccccn3)no2)cc1 | 1.4µM* | 1.1µM* | 8% | 3.7µM* | 8.9µM* | 4.8µM*
C=CCn1cccc(C(=O)Nc2ccc(N(C)C)cc2)c1=O | 4µM* | 3.5µM* | · | ? | · | 8.5µM*
COc1ccc2c(c1)c1c(C)c3cnccc3c(C)c1n2CCCN | · | · | -1%[7.66 µM] | · | -1%[9.22 µM] | ·
COc1ccc(N2CCN(C(=O)c3nc(-c4ccc(Cl)cc4)n4c3CCCCC4)CC2)cc1 | · | · | · | · | · | -3%
O=C(NC12CC3CC(CC(C3)C1)C2)c1ccc(-c2cccc(Cl)c2)o1 | 0.89µM* | 2.8µM* | 0% | ? | -33% | 2.4µM*
CCOC(=O)C1(C(C)C)Oc2ccccc2C(c2ccc(OC)cc2)=C1C(=O)OC (stereo not drawn) | · | · | 1%[39.9 µM] | · | · | ·
O=C(O)c1cc(-c2c[nH]c3ccccc23)nc2ccc3ccccc3c12 | 17% | 17% | 5% | -11% | 3% | 1.2µM*
CN(C)c1ccc(C=Nc2ccc(N(C)C)cc2)cc1 | 20% | 0% | -10% | ? | -62% | 8.5µM*
SMILES | Rab9 prom act | NPC1 promoter act | Luc counter | ELG1 genotoxic | SMN2 splice enh | FLuc counter
COC(=O)N1C2CC3(C)CC(=O)CC1(C)C3c1ccccc12 (stereo not drawn) | · | · | -6%[7.66 µM] | · | 4%[9.22 µM] | ·
O=C(O)CCCC(=O)Nc1ccc(OCc2nc3ccccc3s2)cc1 | 18% | 3% | 1% | ? | -11% | 17µM*
Cc1ccc(C)c(NC(=O)c2ccc3ccccc3n2)c1 | 2µM* | 4µM* | -18% | ? | 14µM* | 0.85µM*
CC(=O)Nc1ccc(NC(=O)c2ccco2)cc1 | ? | 22% | 14% | ? | 18µM* | ?
COc1ccc(-c2csc(N=C(N)N)n2)cc1 | ? | ? | 0% | ? | 29% | 15µM*
S=C([S-])NCCNC(=S)[S-].[Zn+2] | · | · | · | · | -15% | ·
O=C(CSC1=Nc2ccccc2N=C(c2ccc(F)cc2)C1)NCc1ccc(Cl)cc1 | · | · | · | · | · | 7%
CCn1cc(C(=O)N2CCN(c3ccc(F)cc3)CC2)c(=O)c2cc(S(=O)(=O)N3CCOCC3)ccc21 | · | · | · | · | -12% | 3%
CC(C)C[C@H](N)C(=O)O | · | · | -2%[7.66 µM] | · | 12%[9.22 µM] | ·
COc1cc(NC(=O)c2ccccc2-n2cnnn2)cc(OC)c1 | -3% | -2% | · | 0% | · | -2%
COC(=O)c1ccc(COC(=O)c2ccc(N(C)C)cc2)cc1 | 21% | ? | 1% | 0% | 7.1µM* | -15%
COc1ccc(-n2ncc(C(=O)N3CCN(Cc4ccccc4)CC3)c2C2CCN(C(=O)OC(C)(C)C)CC2)cc1 | · | · | · | · | · | 1%
COc1ccc2c(=O)c(Oc3ccc(C(=O)O)cc3)c(C(F)(F)F)oc2c1 | ? | ? | -1% | ? | 2.5µM* | ?
COCCN(CCOC)Cc1c(O)ccc2c1O/C(=C\c1ccco1)C2=O | -2% | -1% | · | -2% | · | -5%
CCOC(=O)C(Cc1c[nH]c2ccccc12)NC(=O)c1ccco1 (stereo not drawn) | -10% | 1% | -6% | 20% | -9% | 21µM*
NCC[C@H](N)C(=O)O | · | · | -6%[7.66 µM] | · | -6%[9.22 µM] | ·
O=C(Nc1ccccc1C(=O)O)c1cccc(NC(=O)c2ccccc2Br)c1 | -5% | 0% | · | -3% | · | 24µM*
O=C1CCN(Cc2ccccc2)CCN1CCOc1ccccc1 | 3.5µM* | ? | · | 14% | · | 24µM*
COc1cccc(NC(=O)c2cc3c(-c4ccc(Cl)cc4)nn(C)c3s2)c1 | · | · | · | · | · | 0%
COc1cc(/C=N/N2C(=O)C3C4C=CC(CC4)C3C2=O)ccc1O (stereo not drawn) | 6% | 1% | · | 9% | · | ?
c1ccc(Nc2c(-c3c[nH]c4ccccc34)nc3ccccn23)cc1 | · | · | · | · | 16µM* | ?
CCOc1cc(CNC(=O)c2ccc3c(c2)N(C)C(=O)C2CCCCN32)cc(OCC)c1OCC (stereo not drawn) | · | · | · | · | · | -6%
